From PubChem BioAssay (NCI)
Compounds without any hit were thinned out: in the full panel of roughly 83,000, 20% have a hit.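 Values shown are percent growth following 48 h exposure of cells in 96-well plates to a single concentration of compound; below 10 was considered active.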 Activity calls are given as the source filed them.

Assays:
Experiment in all cases: NCI-60 one-dose screen, 48 h (100 = growth as untreated, 0 = no growth, -100 = all killed)
Details in all cases: 10 µM unless noted
[1] = test system: DU-145 prostate
[2] = test system: K-562 leukemia
[3] = test system: MALME-3M melanoma
[4] = test system: MDA-MB-231 breast
[5] = test system: RXF 393 renal
[6] = test system: SF-268 CNS
[7] = test system: SF-295 CNS
[8] = test system: SF-539 CNS
[9] = test system: UACC-257 melanoma
[10] = test system: M14 melanoma
[11] = test system: HCT-15 colon
[12] = test system: HT29 colon
[13] = test system: SNB-75 CNS
[14] = test system: SNB-19 CNS
[15] = test system: U251 CNS
[16] = test system: SK-MEL-5 melanoma
[17] = test system: UACC-62 melanoma
[18] = test system: LOX IMVI melanoma
[19] = test system: SK-MEL-28 melanoma
[20] = test system: PC-3 prostate

Measured: growth

NC1[C@H]2CN(c3cnc(C(=O)Nc4cc(F)cc5cccnc45)cn3)C[C@@H]12 (some centres undefined)
inactive: [1] 76.4% | [2] 15% | [3] 57.5% | [4] 47.8% | [5] 70.6% | [6] 87.5% | [7] 96.4% | [8] 76.9% | [9] 97.7% | [10] 79.3% | [11] 32.2% | [12] 26.9% | [13] 56.7% | [14] 75.2% | [15] 60.7% | [16] 89% | [17] 92.1% | [18] 71.5% | [19] 86.1%

O=c1c2ccccc2cc2n1CCN=C2c1ccccc1
inactive: [1] 102% | [2] 103% | [3] 102% | [4] 96.2% | [5] 96.2% | [6] 97.2% | [7] 103% | [8] 98.6% | [9] 110% | [10] 103% | [11] 96.6% | [12] 104% | [13] 94.9% | [14] 94.8% | [15] 97% | [16] 99.5% | [17] 96% | [18] 101% | [19] 112%

COC(=O)c1cccc(NC2=C(Cl)C(=O)c3nc(C)ccc3C2=O)c1
active: [2] 6.34%
inactive: [1] 105% | [3] 87.5% | [4] 62.6% | [5] 59.7% | [6] 99.5% | [7] 107% | [8] 111% | [9] 62% | [10] 98.3% | [11] 51.6% | [12] 110% | [13] 119% | [14] 92.2% | [15] 106% | [16] 97.9% | [17] 95.4% | [18] 10.2% | [19] 93.6%

CC(C)NC(=O)c1cc(-c2ccc(NC(=O)Nc3ccc(F)cc3)cc2)nc2cccnc12
inactive: [1] 114% | [2] 110% | [3] 118% | [4] 97.8% | [5] 123% | [6] 109% | [7] 97.7% | [8] 102% | [9] 102% | [10] 102% | [11] 99.5% | [12] 104% | [13] 101% | [14] 99.9% | [20] 96.7% | [16] 101% | [17] 96% | [18] 98% | [19] 107%

O=C(CSc1nnc(-c2ccc(Cl)cc2)n1-c1ccccc1)Nc1ccc(Cl)cc1
inactive: [1] 62.1% | [2] 59.1% | [3] 51% | [4] 12.9% | [5] 22.9% | [6] 41.4% | [7] 17.2% | [9] 88.2% | [10] 62.7% | [11] 81.5% | [12] 62.6% | [14] 59.6% | [20] 61.4% | [16] 82.2% | [17] 76.1% | [18] 10.8% | [19] 71.2%
active: [8] -15% | [13] -11.2%

CN(C)CCNc1ccc2ncc(C#Cc3cncc(C(=O)Nc4ccc(CN5CCN(C)CC5)c(C(F)(F)F)c4)c3)n2n1
active: [2] 2.29% | [4] -18.2% | [5] -75.1% | [6] -50.9% | [8] -71.8% | [12] -13% | [13] -93.4% | [14] 1.59% | [20] 2.27% | [18] -88.6%
inactive: [1] 18.9% | [3] 17.4% | [7] 45.2% | [9] 74.9% | [10] 54.1% | [11] 34.7% | [16] 74.6% | [17] 60.2% | [19] 75%

COc1ccc(-c2cc(-c3ccc(N4CCOCC4)cc3)n3c(n2)nc2ccccc23)cc1OC
inactive: [1] 91.2% | [2] 68.9% | [3] 93.3% | [4] 70.9% | [5] 72.8% | [6] 90.7% | [7] 100% | [8] 76.7% | [9] 97.7% | [10] 93.1% | [11] 83.1% | [12] 105% | [13] 83.3% | [14] 85.1% | [20] 73% | [16] 55.8% | [17] 94.3% | [18] 78.4% | [19] 94.4%

CC(Nc1c(C#N)cnc2ccc(-c3cncc(O)c3)cc12)c1ccccc1 (centres undefined)
inactive: [2] 15.3% | [4] 14.4% | [9] 18.2% | [12] 46.8% | [13] 10.5%
active: [1] 3.93% | [3] -34.1% | [5] -24.6% | [6] 2.54% | [7] -13% | [8] 0.714% | [10] 4.07% | [11] 4.88% | [14] -6.67% | [20] 9.41% | [16] -89.4% | [17] -51.2% | [18] 1.56% | [19] 3.08%

C#Cc1nc(/C=C/CCCCCCC(=O)NO)cs1
inactive: [1] 23.8% | [2] 13.1% | [3] 22% | [6] 83.2% | [7] 82.5% | [9] 56.6% | [10] 62.4% | [11] 77% | [12] 54.2% | [14] 86.1% | [20] 72.8% | [16] 63.2% | [17] 45.8% | [19] 75.4%
active: [4] -31% | [5] -6.54% | [8] -89.4% | [13] -17.1% | [18] -84.2%

O=C1C(N2CCN(c3ccccc3)CC2)=C(Cl)C(=O)c2ncccc21
active: [2] 6.19% | [3] -1.87%
inactive: [1] 45.7% | [4] 75.3% | [5] 27.8% | [6] 79.4% | [7] 103% | [8] 81.2% | [9] 55.4% | [10] 69.6% | [11] 20.3% | [12] 106% | [13] 83.7% | [14] 81.5% | [20] 71.9% | [16] 95.1% | [17] 61.8% | [18] 10.4% | [19] 83%

C#C[C@]1(O)CC[C@H]2[C@@H]3CC=C4c5sc(Nc6ccc(C)cn6)nc5CC[C@]4(C)[C@H]3CC[C@@]21C
active: [2] -2.56% | [3] -31.4% | [4] -1.2% | [5] -78.6% | [6] -7.73% | [7] -70.2% | [8] -66.8% | [9] -42.8% | [10] -48.8% | [11] -45.6% | [12] 1.03% | [13] -12.2% | [14] -21.2% | [15] -1.79% | [16] -93.1% | [17] -24.8% | [18] -61.7% | [19] -72.4%
inactive: [1] 27.9%

O=C(CCCCCCNC(=O)C(O)(O)C(F)(F)F)Nc1ccc(Br)cc1
inactive: [2] 15.2% | [3] 10.1% | [4] 28.4% | [8] 18.5% | [9] 15.5% | [10] 25.1% | [11] 20.8% | [13] 33.9% | [14] 14.7% | [20] 31.6%
active: [1] 0.633% | [5] -38.1% | [6] 8.01% | [7] -25.3% | [12] 2.18% | [16] -68.3% | [17] -50% | [18] -75.2% | [19] 9.41%

Brc1ccc2[nH]cc(-c3nn4cc(-c5nccs5)nc4s3)c2c1
active: [3] -7.45% | [4] -13.5% | [5] -46.4% | [13] -1.58% | [20] 9.64% | [18] 8.86%
inactive: [1] 20.8% | [2] 13.1% | [6] 31.7% | [7] 37.1% | [8] 29.7% | [9] 56.8% | [10] 13.3% | [11] 10.2% | [12] 40.9% | [14] 61.1% | [16] 73.1% | [17] 79.3% | [19] 49.6%

COC(=O)N1CCN(CCNCc2ccc(NC(=O)c3ccc(C)c(C#Cc4cnc5cccnn45)c3)cc2C(F)(F)F)CC1
active: [2] 5.18% | [3] -49.1% | [4] -9.19% | [5] -47.2% | [7] -25.1% | [8] -15.9% | [9] -10.6% | [10] 8.75% | [11] 6.88% | [16] -75.2% | [18] -79.5%
inactive: [1] 44.9% | [6] 28.2% | [12] 17.3% | [13] 17.4% | [14] 59.6% | [20] 25.5% | [17] 39.3% | [19] 12%

CC(Nc1c(C#N)cnc2ccc(-c3cncc(-c4n[nH]c(=O)o4)c3)cc12)c1ccccc1 (centres undefined)
inactive: [2] 28.5% | [4] 17.2% | [6] 12.2% | [9] 34.2% | [10] 18.7% | [11] 10.4% | [12] 20.2% | [14] 11.1% | [20] 18.9% | [19] 11.2%
active: [1] 8.39% | [3] -8.08% | [5] -24% | [7] -7.24% | [8] -12.8% | [13] 7.1% | [16] -84.8% | [17] -37% | [18] -8.49%

CCCCCc1ccc(S(=O)(=O)Nc2cc(-c3csc(N)n3)ccc2OC)cc1
inactive: [1] 107% | [2] 83.9% | [3] 96.1% | [4] 92% | [5] 99.7% | [6] 94.7% | [7] 84.8% | [8] 89.7% | [9] 107% | [10] 103% | [11] 81.8% | [12] 114% | [13] 103% | [14] 91.3% | [20] 90.8% | [16] 84.8% | [17] 75.9% | [18] 107% | [19] 111%
